Bioassay records: PubChem BioAssay, Small Molecule Screening Facility, UW Madison
RMI FANCM FP = inhibitors of human RMI core complex binding to FANCM MM2; Fluorescence polarization, RMI core complex with F-MM2 peptide; hits give low values; FP signal (polarization) at 33 µM; 70,000 tested, 0.58% active; AID 1159607; in the data active = FP signal below about 40
* marks the source's active call; other numbers are inactive results; ! = not confirmed by another sample. The entries come from a sample that favours hits as a whole.

SMILES	RMI FANCM FP
CNC(=O)c1csc(NC(=O)Cc2cccs2)n1	52
Cc1ccnc(NC(c2ccco2)c2c(C)[nH]c3ccccc23)c1 (stereo not given)	88
CN(/C=C1\Oc2cc(O)ccc2C1=O)Cc1ccccc1	14*
Cc1ccc(/C=N\NC(=O)CNC(=O)c2ccc(Cl)cc2Cl)o1	61
Cc1[nH]c2ccccc2c1C(c1ccc(OC(F)F)cc1)c1c(C)[nH]c2ccccc12	36
CN1C(=O)c2cccc(NC(=O)c3ccc(N(C)C)cc3)c2C1=O	68
CCOc1ccc(C(=O)Nc2sc3c(c2-c2nc4ccccc4s2)CCN(C(C)C)C3)cc1	-31*
Cc1ccc(CSc2nc(-c3cccc(Cl)c3)nc3c2Cc2c(CO)cnc(C)c2O3)cc1	62
Cc1sc(N=Cc2ccco2)c(C#N)c1C	-16*
O=C(CSC1CCCCC1)Nc1ccc(Br)cc1	60
COCCN1CCC(CNS(=O)(=O)c2cc(C)ccc2OC)CC1	73
CC(C)(C)Cc1nnc(C2CCCN(C(=O)c3ccccc3F)C2)o1 (stereo not given)	59
NC(=O)c1ccc[n+](CC(=O)c2ccc3c(c2)Cc2ccccc2-3)c1	71
COC(=O)c1ccc2nc(NC(=O)c3ccnn3C)sc2c1	66
CCCc1nc2ccccc2n1C(C)C	68
CCOC(=O)N1CCc2c(sc(N)c2-c2nc3ccccc3s2)C1	76
O=C1NC(=S)/C(=C/c2cccnc2)S1	-19*
COc1ccccc1C(=O)NCc1ccc2[nH]c(C)cc2c1	57
CCc1c2c(nc3sc(C(=O)c4ccc(Cl)c(Cl)c4)c(N)c13)CC(C)(C)CC2=O	-31*
COc1ccc(C)cc1NC(=O)NCCCn1ncccc1=O	62
O=C(NCCS(=O)(=O)NC1CCCCC1)c1ccccc1	53
COc1ccc(NC(=O)CO)cc1	68
CCOc1ccccc1N1C(=O)CNC1=S	55
CNC(=O)N/N=C\c1c(-c2c(Cl)cccc2Cl)noc1C	62
CCOC(=O)/C(C)=N\Nc1ccc(C(F)(F)F)cc1	63
SMILES	RMI FANCM FP
CN(C)c1ccc(C(=O)N/N=C\c2cc(Cl)cc(Cl)c2O)cc1	52
Cc1cccc(CS(=O)(=O)Nc2ccc3c(c2)C(=O)NCCO3)c1	66
O=C(NCc1ccccn1)Nc1c[nH]c2ccccc12	25*
Cc1[nH]c2ccccc2c1C(c1ccc(C(C)C)cc1)c1c(C)[nH]c2ccccc12	29*
CC(C)CNC(=O)Nc1c[nH]c2ccccc12	60
O=C(c1cc2ccccc2oc1=O)N1CCN(S(=O)(=O)c2cc3c4c(c2)CCN4C(=O)CC3)CC1	61
O=C(CSc1nc(-c2ccccc2)cc(=O)[nH]1)Nc1nc2ccccc2s1	52
CC(=O)N1CC(C)=C(C#N)C1O (stereo not given)	-1*
COC(=O)/C(C#N)=C/c1ccc(SC)s1	32*
O=C(Nc1c(F)cccc1F)N1CCn2cccc2C1c1cccnc1 (stereo not given)	53
COC(OC)c1ccc2c(N)c(C(=O)Nc3ccc(C(F)(F)F)cc3)sc2n1	39*
O=C(CCc1nc2sc3c(c2c(=O)[nH]1)CCCCC3)N1CCN(Cc2ccc3c(c2)OCO3)CC1	28*
CC(=O)O[C@H]1C[C@@H]2CC[C@@H]3[C@H](CC[C@@]4(C)[C@H]3C[C@H]([N+]3(C)CCCCC3)[C@@H]4OC(C)=O)[C@@]2(C)C[C@@H]1[N+]1(C)CCCCC1	56
COc1ccc(/C=N\NC(=O)c2sc(=S)n(-c3ccccc3)c2N)cc1	54
COc1cc(N=Cc2ccccc2OC(=O)c2cc(OC)c(OC)c(OC)c2)c(OC)cc1Cl	28*
COc1ccc(CC(=O)NCCCn2nc(-c3ccco3)ccc2=O)cc1	68
Cc1ccc(/C=N\NC(=O)c2cc([N+](=O)[O-])cc([N+](=O)[O-])c2)cc1	61
Cc1onc(-c2ccccc2)c1C(=O)NC1C(=O)N2[C@@H]1SC(C)(C)[C@@H]2C(=O)O (stereo not given in full)	9*
O=C(CCC1CCCCC1)NCCn1ncc2c(N3CCN(c4ccc(F)cc4)CC3)ncnc21	64
CCOc1ccc(NC(=O)CSC2=C(C#N)C(c3cccs3)C3=C(CC(C)(C)CC3=O)N2)cc1 (stereo not given)	62
CCOC(=O)c1ccc(N2CCOCC2)c(N=Cc2cc(Cl)cc(Cl)c2O)c1	15*
Cc1nc2sc3c(c2c(=O)o1)CCCC3	53
Cc1c(C)c(C)c(CSC(=Nc2ccc(C(C)C)cc2)N2CCOCC2)c(C)c1C	59
CCCN1CCCc2cc(CCNC(=O)C3CCCCC3)ccc21	69
CC(=O)Nc1ccc2c(c1)N(S(C)(=O)=O)CCC2	75
SMILES	RMI FANCM FP
O=C(Cc1csc(SCc2ccc(Br)cc2)n1)NC1CCCC1	66
CCc1ccc(S(=O)(=O)Nc2ccc3c(c2)N(C(=O)c2ccco2)CC3)s1	68
Cc1ncc(CO)c(/C=C2\Oc3cc(O)ccc3C2=O)c1O	85
COC(=O)c1ccccc1NC1=CC(=NS(=O)(=O)c2ccc(F)cc2)c2ccccc2C1=O	57
COCCN1CCCc2ccc(NS(=O)(=O)c3ccc(C(C)(C)C)cc3)cc21	61
CSc1scc2c1-c1nc(SCC(=O)C(C)(C)C)ncc1CC2	58
O=C(NNC(=O)c1cc(Cl)sc1Cl)c1ccc(S(=O)(=O)N2CCCCCC2)cc1	60
CN(C)c1ccc(/C=C/C#N)cc1	73
O=C(OCc1nc2ccccc2s1)c1nc2ccccc2s1	62
COc1ccc(/C=C2\NC(=S)N(CC(=O)Nc3ccc(S(N)(=O)=O)cc3)C2=O)cc1	63
N#CC(Br)Cc1ccccc1C(=O)O (stereo not given)	62
O=C(O)c1cc(O)ccc1O	62
CCOc1ccc2ccccc2c1C(=O)NCc1nnnn1-c1ccc(C)c(C)c1	61
Cc1ccnc(N2C(=O)CCC2=O)c1	54
O=C(CSCCS(=O)(=O)c1ccc(Cl)cc1)Nc1ccccc1Cl	58
Cc1cc(-c2nc3cccnc3s2)ccc1NC(=O)c1ccc2ccccc2n1	1*
CCc1c(C)c(C#N)c2nc3ccccc3n2c1N	66
CCOC(=O)c1c(N)sc(C)c1-c1ccccc1	52
COc1ccc(C)c2sc(NCCCN3CCOCC3)nc12	69
